About 83,000 compounds went through this panel and 20% of them were active in at least one assay; those are over-represented in the sample as a whole.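 Results are percent growth after 48 hours of single-concentration exposure. 100 means growth as in untreated cells, lower positive values show inhibition; negative values down to -100 show cell death.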 A number with no mark means an inactive call. Calls of active or inactive are those of the source. How the source made its calls: active means growth percent below 10; inactive means the rest.

One test relates to DU-145 prostate. The test can be described thus: NCI-60 one-dose screen, 48 h (100 = growth as untreated, 0 = no growth, -100 = all killed). Particulars: 10 µM unless noted.
Regarding `CC(=O)O[C@H]1CC[C@]2(C)[C@H]3CC=C4[C@@H]5CC(C)(C)CC[C@]5(C(=O)OCC(COC(=O)C(Cl)Cl)(COC(=O)C(Cl)Cl)NC(=O)C(Cl)Cl)CC[C@@]4(C)[C@]3(C)CC[C@H]2C1(C)C`, the growth was 62.2%.
Same read-out and setting: then `Clc1ccc(Cl)c(N=Cc2ccc3c(c2)OCO3)c1`, with 120%.
On the same count and under the same terms, then `CCN(CC)c1ccc2c(cc1=O)[C@@H](NC(C)=O)CCc1cc(OC)c(OC)c(OC)c1-2`, with -10.2% (active); and `COc1ccc(CNc2c3ccccc3nc3ccc(OC)cc23)cc1`, with 20%; and `NC(=O)c1ccc[n+](Cc2ccccc2)c1`, with 101%.
Still for that read-out and setting: the value for `N/N=C(\C(=N\N)c1ccccc1)c1ccccc1` was 113%; that for `CC1=C(O)C(=O)CC1` was 112%.
`CCN(CC)CCCC(C)Nc1ccnc2ccc(Oc3ccccc3)cc12` (stereo not drawn): the growth is 88.6%.
The same measure, in the same setting: the value for `COc1cc2ncnc(Nc3ccc(S(=O)(=O)Nc4nccs4)cc3)c2cc1OCCCN1CCOCC1` was 110%; that for `CC(=O)Cc1ccccn1` was 107%.
As for `CC1OC(n2c3ccccc3c3c4c(c5c6ccccc6[nH]c5c32)C(=O)N(CCN[C@H]2CCC[C@@H]2N)C4=O)CC(O)C1O` (stereo partly drawn), the growth is 44.5%.
On the same count and under the same terms, then `O=C(C(=O)N1CCCC1)c1cn(CCCn2cc(C(=O)C(=O)N3CCCC3)c3cc(Br)ccc32)c2ccc(Br)cc12`, with 62.3%; and `CCCCCCCOc1cccc(/C=C2\N=C3SCCCN3C2=O)c1`, with 94.5%; and `COc1ccc(NC(=O)c2sc3c(=O)[nH]c(C(F)(F)F)nc3c2C)cc1`, with 118%.
Consider `C=C[C@H]1CCC/C=C/[C@@H]2C[C@H](O)C[C@H]2[C@H](O)/C=C/C(=O)O1`, for which the growth was 5.86% (active).
The same measure, in the same setting: the value for `C=CC(=O)N1CN(C(=O)C=C)CN(C(=O)C=C)C1` was 77%; that for `CC(C)CCSc1nc(Nc2ccccc2)c(C#N)c(-c2ccc(F)cc2)n1` was 82.3%; that for `COC(=O)c1ccc2c(c1)nc(-c1cc3ccccc3[nH]c1=O)n2-c1cc(C(C)(C)C)[nH]n1` was 83.7%.
In the case of `O=C1NN(C(=O)c2ccccc2)C(c2ccc(Cl)c(Cl)c2)=C/C1=C\c1ccccc1[N+](=O)[O-]`, the growth was 25.3% [6.75 µM].
On the same count and under the same terms, the value for `O=C(CCl)Nc1ccc2c(c1)C(=O)c1ccccc1C2=O` was 3.17% (active); that for `CCOC(=O)C1C(=O)C=C(c2cc(OC)c(OC)c(OC)c2)CC1c1sc(N(C)Cc2ccccc2)nc1Cl` (stereo not drawn) was 106%; that for `N/C(=N\OC(=O)c1ccccc1)C(C(=O)NOC(=O)c1ccccc1)C1CCCCC1` (stereo not drawn) was 57.7%.
The same measure, in the same setting: the value for `C=C(C)[C@@H]1CC[C@]2(C(=O)O)CC[C@]3(C)[C@H](CC[C@@H]4[C@@]5(C)C[C@@H](CC#Cc6ccc(C(C)=O)s6)[C@H](O)C(C)(C)[C@@H]5CC[C@]43C)[C@@H]12` was 57.2%; that for `CC(C)[C@@H]1C=C2CC[C@H]3[C@](C)(CN)CCC[C@]3(C)[C@H]2CC1` was 44.1%; that for `COc1ccc(-c2cc(-c3cn(-c4cccc(Cl)c4)nc3-c3ccc(OC)cc3)[nH]c(=S)n2)cc1` was 50.1%.
The same measure, in the same setting: the value for `CCN1CCN(Cc2ccc(NC(=O)Nc3ccc(-n4ccc5c(NC(=O)c6ccccc6)nccc54)cc3)cc2C(F)(F)F)CC1` was -58.6% (active).
`Clc1ccc(C2=NN[C@H](c3cn(-c4ccccc4)nc3-c3ccccc3)C2)cc1`: the growth was 55.3%.
The same measure, in the same setting: then `CC(C)CC1NC(=O)C(CC(C)C)N(CO)C1=O` (stereo not drawn), with 119%; and `c1ccc(-c2ccc(-c3ccccc3)[nH]2)cc1`, with 102%.
The same measure, in the same setting: the value for `C=CCN(CC#N)CC=C` was 112%; that for `COc1ccc2c(c1)sc1nc(-c3ccccc3)c(-c3cccc4ccccc34)n12` was 18.9%; that for `CC(C)c1nc2ccccc2n1CC(=O)N/N=C/c1cccc(O)c1` was 104%.
The same measure, in the same setting: the value for `CCCCCCCC/C=C\CCCCCCCC(=O)OCCCCCC` was 103%; that for `CCN(CC)c1ccc(/C=N/NC(=O)c2ccc(S(C)(=O)=O)cc2)c(O)c1` was 24.5%; that for `CC(=O)CC(c1ccc([N+](=O)[O-])cc1)c1c(O)c2ccccc2oc1=O` (stereo not drawn) was 106%.
Consider `CC1CCCN(CCCCOc2ccc(-c3ccc(C#N)cc3)cc2)C1` (stereo not drawn), for which the growth is 101%.
Still for that read-out and setting: the value for `Cn1c(-c2ccccc2)cc(=O)n1-c1ccccc1` was 120%; that for `O=C(NCCN1CCCC1)n1cc(-c2ccncc2)c(-c2cc(O)cc(Cl)c2)n1` was 104%; that for `C(=Nc1ccc(-c2ccc(N=Cc3ccccc3)cc2)cc1)c1ccccc1` was 118%.

The next test concerns K-562 leukemia. Described as above. Particulars: 10 µM unless noted.
As for `CC(=O)O[C@H]1CC[C@]2(C)[C@H]3CC=C4[C@@H]5CC(C)(C)CC[C@]5(C(=O)OCC(COC(=O)C(Cl)Cl)(COC(=O)C(Cl)Cl)NC(=O)C(Cl)Cl)CC[C@@]4(C)[C@]3(C)CC[C@H]2C1(C)C`, the growth was 38.8%.
The same measure, in the same setting: the value for `Clc1ccc(Cl)c(N=Cc2ccc3c(c2)OCO3)c1` was 103%; that for `CCN(CC)c1ccc2c(cc1=O)[C@@H](NC(C)=O)CCc1cc(OC)c(OC)c(OC)c1-2` was 0.286% (active); that for `COc1ccc(CNc2c3ccccc3nc3ccc(OC)cc23)cc1` was 0.27% (active).
On to `NC(=O)c1ccc[n+](Cc2ccccc2)c1`, for which the growth is 113%.
For the compound `N/N=C(\C(=N\N)c1ccccc1)c1ccccc1`, the growth is 111%.
Regarding `CC1=C(O)C(=O)CC1`, the growth was 106%.
The same measure, in the same setting: then `CCN(CC)CCCC(C)Nc1ccnc2ccc(Oc3ccccc3)cc12` (stereo not drawn), with 13.7%; and `COc1cc2ncnc(Nc3ccc(S(=O)(=O)Nc4nccs4)cc3)c2cc1OCCCN1CCOCC1`, with 106%; and `CC(=O)Cc1ccccn1`, with 100%.
Same read-out and setting: then `CC1OC(n2c3ccccc3c3c4c(c5c6ccccc6[nH]c5c32)C(=O)N(CCN[C@H]2CCC[C@@H]2N)C4=O)CC(O)C1O` (stereo partly drawn), with 10.2%.
On the same count and under the same terms, the value for `O=C(C(=O)N1CCCC1)c1cn(CCCn2cc(C(=O)C(=O)N3CCCC3)c3cc(Br)ccc32)c2ccc(Br)cc12` was 81.9%.
In the case of `CCCCCCCOc1cccc(/C=C2\N=C3SCCCN3C2=O)c1`, the growth was 90.4%.
The same measure, in the same setting: the value for `COc1ccc(NC(=O)c2sc3c(=O)[nH]c(C(F)(F)F)nc3c2C)cc1` was 102%; that for `C=C[C@H]1CCC/C=C/[C@@H]2C[C@H](O)C[C@H]2[C@H](O)/C=C/C(=O)O1` was 9.93% (active); that for `C=CC(=O)N1CN(C(=O)C=C)CN(C(=O)C=C)C1` was 23.5%.
The same measure, in the same setting: then `CC(C)CCSc1nc(Nc2ccccc2)c(C#N)c(-c2ccc(F)cc2)n1`, with 38.8%; and `COC(=O)c1ccc2c(c1)nc(-c1cc3ccccc3[nH]c1=O)n2-c1cc(C(C)(C)C)[nH]n1`, with 32.2%; and `O=C1NN(C(=O)c2ccccc2)C(c2ccc(Cl)c(Cl)c2)=C/C1=C\c1ccccc1[N+](=O)[O-]`, with 15.1% [6.75 µM].
On the same count and under the same terms, the value for `O=C(CCl)Nc1ccc2c(c1)C(=O)c1ccccc1C2=O` was -8.49% (active); that for `CCOC(=O)C1C(=O)C=C(c2cc(OC)c(OC)c(OC)c2)CC1c1sc(N(C)Cc2ccccc2)nc1Cl` (stereo not drawn) was 66.4%.
Turning to `N/C(=N\OC(=O)c1ccccc1)C(C(=O)NOC(=O)c1ccccc1)C1CCCCC1` (stereo not drawn), the growth is 2.85% (active).
On the same count and under the same terms, the value for `C=C(C)[C@@H]1CC[C@]2(C(=O)O)CC[C@]3(C)[C@H](CC[C@@H]4[C@@]5(C)C[C@@H](CC#Cc6ccc(C(C)=O)s6)[C@H](O)C(C)(C)[C@@H]5CC[C@]43C)[C@@H]12` was 34.7%; that for `CC(C)[C@@H]1C=C2CC[C@H]3[C@](C)(CN)CCC[C@]3(C)[C@H]2CC1` was 17.5%; that for `COc1ccc(-c2cc(-c3cn(-c4cccc(Cl)c4)nc3-c3ccc(OC)cc3)[nH]c(=S)n2)cc1` was 101%.
Same read-out and setting: the value for `CCN1CCN(Cc2ccc(NC(=O)Nc3ccc(-n4ccc5c(NC(=O)c6ccccc6)nccc54)cc3)cc2C(F)(F)F)CC1` was -39.2% (active); that for `Clc1ccc(C2=NN[C@H](c3cn(-c4ccccc4)nc3-c3ccccc3)C2)cc1` was 61.6%; that for `CC(C)CC1NC(=O)C(CC(C)C)N(CO)C1=O` (stereo not drawn) was 97.1%.
On the same count and under the same terms, then `c1ccc(-c2ccc(-c3ccccc3)[nH]2)cc1`, with 81.1%.
For the compound `C=CCN(CC#N)CC=C`, the growth is 102%.
The same measure, in the same setting: then `COc1ccc2c(c1)sc1nc(-c3ccccc3)c(-c3cccc4ccccc34)n12`, with 15%; and `CC(C)c1nc2ccccc2n1CC(=O)N/N=C/c1cccc(O)c1`, with 87%; and `CCCCCCCC/C=C\CCCCCCCC(=O)OCCCCCC`, with 100%.
On the same count and under the same terms, the value for `CCN(CC)c1ccc(/C=N/NC(=O)c2ccc(S(C)(=O)=O)cc2)c(O)c1` was 12.4%; that for `CC(=O)CC(c1ccc([N+](=O)[O-])cc1)c1c(O)c2ccccc2oc1=O` (stereo not drawn) was 104%; that for `CC1CCCN(CCCCOc2ccc(-c3ccc(C#N)cc3)cc2)C1` (stereo not drawn) was 62%.
On the same count and under the same terms, the value for `Cn1c(-c2ccccc2)cc(=O)n1-c1ccccc1` was 110%; that for `O=C(NCCN1CCCC1)n1cc(-c2ccncc2)c(-c2cc(O)cc(Cl)c2)n1` was 82%; that for `C(=Nc1ccc(-c2ccc(N=Cc3ccccc3)cc2)cc1)c1ccccc1` was 95.4%.

Values taken from PubChem BioAssay (NCI).
